Data: PubChem BioAssay (Tox21)
Values without a mark were called inactive. The source made the active and inactive calls. The call rests on the fitted dose curve.

target: Thyrotropin-releasing hormone receptor (Homo sapiens) (UniProt P34981); assay: qHTS assay to identify small molecule agonists of the thyrotropin-releasing hormone receptor (TRHR) signaling pathway (AID 1346891); details: TRHR-HEK293 calcium fluorescence, agonist mode; series mostly up to 57.6 µM; activation: at the top concentration;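 on activation: HEK293 cells expressing TRHR with calcium dye readout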
Sequence (P34981 whole entry, looked up): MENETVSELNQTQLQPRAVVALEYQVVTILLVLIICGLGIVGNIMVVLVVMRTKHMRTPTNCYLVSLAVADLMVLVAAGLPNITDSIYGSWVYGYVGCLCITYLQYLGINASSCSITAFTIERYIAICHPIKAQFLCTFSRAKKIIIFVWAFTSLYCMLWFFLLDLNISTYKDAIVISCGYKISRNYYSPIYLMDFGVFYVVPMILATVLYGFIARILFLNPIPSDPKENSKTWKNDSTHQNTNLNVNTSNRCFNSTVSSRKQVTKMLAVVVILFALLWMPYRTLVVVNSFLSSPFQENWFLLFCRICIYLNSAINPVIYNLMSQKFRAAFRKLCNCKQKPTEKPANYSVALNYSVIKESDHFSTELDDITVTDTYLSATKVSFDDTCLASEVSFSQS
Excerpt: National Center for Advancing Translational Sciences [NCATS] NIH Chemical Genomics Center [NCGC] U.S. Environmental Protection Agency [EPA] National Institutes of Environmental Health Sciences [NIEHS] National Toxicology Program [NTP] Assay overview: Thyrotropin-releasing hormone (TRH) receptor (TRHR) is a G-protein-coupled receptor which binds the tripeptide thyrotropin releasing hormone. TRHR is found in the brain and, when bound by TRH, acts (through phospholipase C) to increase intracellular inositol trisphosphate. It plays a crucial role in the anterior pituitary where it controls the synthesis and secretion of thyroid stimulating hormone and prolactin. The TRHR-Hek293 assay is a cell-based assay, and it has the potential to screen G protein-coupled receptors. A compound/drug can either activate (agonist) or suppress (antagonist) GPCRs that can be monitored by levels of intracellular calcium. Using this assay, the Tox21 10K compound library was screened to identify potential TRHR agonists.
Assay Protocol Summary: The TRHR-Hek293 cells were dispensed at 1500cells/4uL/well in 1536-well black-clear bottom plates using a Multidrop dispenser. After the assay plates were incubated at a 37 C/5% CO2 incubator for 18 hours, 4 uL of Dye-Loading Solution was added to each well. The plates were incubated at 37 C for 2 hours. For agonist mode, 23 nL of compounds dissolved in DMSO, positive controls or DMSO only was transferred to the assay plate by a pin tool. The fluorescence intensity in the plates was measured using FDSS 7000EX kinetic plate reader for 3 min at 1 sec intervals. Each test compound was measured at 15 concentrations and in triplicates.
On the % scale 0 is the no-effect control and ±100 the full control effect; potency means the concentration at half of the fitted maximal effect.

Row | Compound | activation | Potency
1 | CCCCCCCCCCCCCCCCCBr | -0.232% [at 11.8 µM] | 
2 | CC(C)(C)c1cc(CO)cc(C(C)(C)C)c1O | -0.0449% | 
3 | O=C=NC1CCC(CC2CCC(N=C=O)CC2)CC1 (stereo not given) | -0.0702% | 
4 | CCCCc1cc2ccccc2c(OCCN(C)C)n1 | 25.9% [at 26.5 µM] | 
5 | Cc1ccc(C)o1 | -0.447% | 
6 | CC(=O)N(O)CCCCCNC(=O)CCC(=O)N(O)CCCCCNC(=O)CCC(=O)N(O)CCCCCN | -0.0118% [at 26.5 µM] | 
7 | CC(=O)O[C@@H]1C(=O)O[C@@H]2[C@H]1OC(=O)[C@@H]2OC(C)=O | -0.0315% [at 26.5 µM] | 
8 | CCOc1ccc(NC(=O)CC(C)=O)cc1 | -0.224% | 
9 | CC1=CC(=O)/C(=C(/C)O)C(=O)O1 | -0.0833% | 
10 | O=C1c2cccc(O)c2C(=O)c2c(O)cc(CO)cc21 | 0.109% | 
11 | C1CCC2OC2C1 (stereo not given) | 0.0033% | 
12 | CCCC(=O)OCC | 0.537% | 
13 | CCN(CC)CCc1nc(-c2ccccc2)no1 | 0.0445% [at 26.5 µM] | 
14 | CC(=O)NCCCS(=O)(=O)O |  | 11.9 µM (active)
15 | COC(=O)C(C)=O | -0.191% | 
16 | C#CCOC(=O)[C@@H](C)Oc1ccc(Oc2ncc(Cl)cc2F)cc1 | -0.0309% | 
17 | NC(N)=NN=C(/C=C/c1ccc([N+](=O)[O-])o1)/C=C/c1ccc([N+](=O)[O-])o1 | -0.404% [at 26.5 µM] | 
18 | C=CCCCCCC | -0.0582% | 
19 | CC(=O)SCc1ccco1 | -0.385% | 
20 | N[C@H]1C(O)O[C@H](CO)[C@H](O)[C@@H]1O (stereo not given in full) | -0.0111% | 

Row | Compound | activation | Potency
21 | Cc1ccccn1 | 0.255% | 
22 | O=C(O)C1CCC(C(=O)O)CC1 (stereo not given) | -0.0679% | 
23 | C=CC(=O)OCC(C)OCC(C)OCC(C)OC(=O)C=C (stereo not given) | -0.466% | 
24 | C=Cc1c(C)c2cc3[nH]c(cc4nc(cc5nc(cc1[nH]2)C(C)=C5CCC(=O)O)C(CCC(=O)O)=C4C)c(C)c3C=C | 3.63% [at 26.5 µM] | 
25 | Oc1ccc(Cc2ccccc2)cc1 | 3.05% | 
26 | CC(=O)/C(C)=C/C1C(C)=CCCC1(C)C (stereo not given) | -0.914% | 
27 | Cn1sccc1=O |  | inactive
28 | CCN(CC)CCOc1ccc2c(c1)C(=O)c1cc(OCCN(CC)CC)ccc1-2 | 0.267% [at 26.5 µM] | 
29 | Oc1ccc(Sc2ccc(O)cc2)cc1 | 0.639% | 
30 | CC(=O)CC(=O)c1ccccc1 | 2.02% | 
31 | CC(CN)CCCN (stereo not given) | 0.133% | 
32 | CCOc1cc(OCC)c(C(=O)CCC(=O)O)cc1OCC | -0.133% [at 26.5 µM] | 
33 | Cl/C(=C\n1cncn1)c1ccc(Cl)cc1Cl | 0.519% [at 26.5 µM] | 
34 | O=C(O)Cc1sc(-c2ccccc2)nc1-c1ccc(Cl)cc1 | -0.0963% [at 26.5 µM] | 
35 | Cn1c(N)nc2nc[nH]c2c1=O | 1.06% | 
36 | CC(=O)N(CC(=O)N(C)C)c1ccccc1 | 0.112% [at 26.5 µM] | 
37 | Nc1nc(CC(=O)O)cs1 | -0.174% | 
38 | FC(F)(F)C(F)(F)C(F)(F)C(F)(F)C(F)(F)C(F)(F)CCI | -1.29% [at 26.5 µM] | 
39 | COCCO | -0.291% | 
40 | COC(Cc1ccccc1)OC | -0.904% | 
